# Laboratory results published in PubChem BioAssay AID504332 (National Center for Advancing Translational Sciences (NCATS), 2011).
# In all, about 350,000 compounds went through this assay and about 31,000 (8.9%) were called active. Roughly 15% stayed inconclusive and do not appear here. The call rests on the fitted dose curve; in most records, active means well fitted inhibition curve with a large enough effect; inconclusive means small, poorly fitted or top-dose-only effect; inactive means no such curve, though single readings can be large or run the other way. This excerpt belongs to a sample that is enriched for actives.
# Target: Histone-lysine N-methyltransferase EHMT2 (Homo sapiens) (UniProt Q96KQ7)
# Sequence (Q96KQ7 913-1193 limits assumed): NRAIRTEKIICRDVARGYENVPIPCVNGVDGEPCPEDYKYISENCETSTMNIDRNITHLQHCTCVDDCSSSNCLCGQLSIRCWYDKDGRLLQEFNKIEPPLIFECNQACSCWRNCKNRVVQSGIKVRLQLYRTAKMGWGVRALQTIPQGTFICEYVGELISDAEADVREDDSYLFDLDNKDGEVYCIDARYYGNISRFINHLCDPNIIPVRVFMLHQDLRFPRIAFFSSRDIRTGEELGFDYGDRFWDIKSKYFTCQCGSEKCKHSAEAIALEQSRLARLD
# Experiment: qHTS Assay for Inhibitors of Histone Lysine Methyltransferase G9a; further: nearly all actives have a fitted effect of over 75% in size
# Conditions: G9a H3K9 monomethylation, AlphaScreen, 2 h; series mostly up to 59 µM; activity, negative = inhibition: at the top concentration
# Summary of the method: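 Enzyme 20 nM + cpd, 15 min RT; add b-H3K9 pep 500 nM / SAM 20 uM; 2 h RT; anti-H3K9me1 Ab 0.5 ug/mL + SA donor / anti-rabbit acceptor beads 20 ug/mL each, 10 min; AlphaScreen read.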
# On the % scale 0 is the no-effect control and ±100 the full control effect; potency means the concentration at half of the fitted maximal effect.
Compound,"activity, negative = inhibition",Potency
c1ccc2c(c1)CCc1snnc1-2,-5.46% [at 0.501 µM] (inactive),
CSc1nccc(NC(=O)c2ccc(C(C)(C)C)cc2)n1,15.8% [at 0.501 µM] (inactive),
CC1CCN(C(=O)c2cccc(S(=O)(=O)N3CCCc4ccccc43)c2)CC1,10.4% [at 2.33 µM] (inactive),
O=C(NC1CCCCCCC1)c1cccs1,6.94% [at 102 µM] (inactive),
CSc1ccccc1NC(=O)C(C)N1C(=O)c2ccccc2S1(=O)=O (stereo not given),9.9% [at 102 µM] (inactive),
Cc1ccc(-n2c(SCC(=O)N3CCC(C(=O)O)CC3)nc3ccccc3c2=O)cc1C,-50.2% [at 102 µM] (inactive),
COc1ccc2c3c(c(=O)oc2c1)C1O[C@](CCCCN2C(=O)c4ccccc4C2=O)(Cc2c1ccc1ccccc21)O3,-1.18% [at 2.33 µM] (inactive),
COc1cccc(N=C2SC(C(=O)Nc3cccc(Cl)c3)CC(=O)N2C)c1 (stereo not given),12.3% (inactive),
Cc1ccccc1-n1c(SCC(=O)NCc2cccs2)nnc1-c1ccncc1,2.97% [at 102 µM] (inactive),
CC(C)CNC(=S)NNC(=O)c1nn(C)cc1Cl,20.3% (inactive),
CCOC(=O)c1[nH]c2ccc(OC)cc2c1NC(=O)N1CCOCC1,,50.1 µM (active)
OCC[C@H]1C[C@H](O)[C@@H](O)[C@]2(CCc3ccccc3O2)O1,7.67% [at 2.33 µM] (inactive),
Cc1ccc(C(=O)N2CCc3cc(CNC(=O)c4ccc(Br)cc4)ccc32)cc1,-38.8% (inactive),
O=[N+]([O-])/C=C/c1ccc2c(ccn2Cc2ccccc2)c1,,31.6 µM (active)
Cc1ccc(C)c(N2C(=O)N(Cc3c(F)cccc3Cl)c3ccccc3S2(=O)=O)c1,0.542% (inactive),
Cc1ccc2nc(-c3ccncc3)cc(C(=O)Nc3ccncc3)c2c1,-0.776% [at 102 µM] (inactive),
COc1cccc(-c2nnc3n(CCc4ccccc4)c(=O)c4ccccc4n23)c1O,-23.1% (inactive),
Cc1ccc2nc(SC(C)C(=O)NCc3ccco3)[nH]c2c1 (stereo not given),,39.8 µM (active)
CCc1cc(=O)oc2c(C)c(OCC(=O)NCCN3CCOCC3)ccc12,-1.68% [at 102 µM] (inactive),
O=C(CSc1ncccn1)NCCc1ccccc1,21.5% (inactive),

Compound,"activity, negative = inhibition",Potency
Cc1ccc(S(=O)(=O)N2CC(O)C[C@H]2C(=O)OCC(=O)Nc2ccc(N3CCOCC3)cc2)cc1C (stereo not given in full),,50.1 µM (active)
CCn1c(CSCc2c(Cl)cccc2Cl)n[nH]c1=S,,2.82 µM (active)
CC1=C(C(=O)OCC(C)C)C(c2ccc(OCc3ccccc3)cc2)N2C(=O)CCSC2=N1 (stereo not given),-28.6% (inactive),
CCOc1ccc2[nH]c3nc(SCC(=O)NC4CCCC4)nnc3c2c1,12.1% (inactive),
CCOc1ccc(NC(=O)c2cnn(-c3ccccc3)c2-n2cccc2)cc1,-16.2% (inactive),
CCOC(=O)C1CCN(C(=O)C2CCCN(S(=O)(=O)c3ccc(OC)c(Cl)c3)C2)CC1 (stereo not given),2.19% [at 102 µM] (inactive),
Oc1cccc(/C=N/Nc2ccc(Cl)nn2)c1O,32.7% [at 102 µM] (inactive),
COc1ccccc1C(=O)NCCC(=O)NC(C)CCc1ccccc1 (stereo not given),3.84% [at 0.501 µM] (inactive),
COc1ccc(CCNC(=S)N2CCN(S(=O)(=O)c3ccc(Cl)cc3)CC2)cc1,37.1% [at 102 µM] (inactive),
COc1ccc(OCCCCN2CCC(C)CC2)cc1,,inactive
Cc1c(CCNC(=O)c2ccc(C(F)(F)F)cc2)sc2nc(-c3ccc(F)cc3)nn12,-4.14% (inactive),
O=C(C1CCN(Cc2ccc(Cl)cc2)CC1)N1CCN(Cc2ccc3c(c2)OCO3)CC1,,8.91 µM (active)
COc1ccccc1N1CCN(C(=O)c2cc(=O)c3cc(C)cc(C)c3o2)CC1,-10.5% [at 2.33 µM] (inactive),
COc1ccc(Cl)cc1NC(=O)CCC(=O)c1ccc(C)cc1,0.463% (inactive),
COc1cccc(C(=O)NCc2ccc3c(c2)CCN3C(=O)c2ccncc2)c1,6% (inactive),
COc1cc(OC)cc(C(=O)OCC(=O)Nc2ccc(F)cc2F)c1,-3.36% [at 102 µM] (inactive),
Cc1cccc(CSc2nc3ccncc3n2CC(=O)N(C)C2CCCCC2)c1,-1.35% (inactive),
CN(C)CCOCCOc1ccc(Cl)c2ccccc12,,14.1 µM (active)
CC(C)(C)N(CC#CCC(O)(c1ccccc1)C1CCCC1)CCO (stereo not given),,10 µM (active)
CCC(C(=O)N1CCN(S(=O)(=O)c2sc(C(=O)O)c(C)c2C(=O)O)CC1)c1ccccc1 (stereo not given),-9.12% [at 2.33 µM] (inactive),

Compound,"activity, negative = inhibition",Potency
O=C1C=CC(=O)N1c1ccc(N2CCCCC2)cc1,,0.562 µM (active)
CC(=O)Nc1cc(C(=O)O)ccc1S(=O)(=O)c1ccc(Cl)cc1,,50.1 µM (active)
COc1ccc(-c2c(C)c3ccc(O)c(CN4CCN(C)CC4)c3oc2=O)cc1OC,6.72% (inactive),
O=C(CCNC(=O)c1ccccc1Cl)NCc1ccco1,4% [at 12.7 µM] (inactive),
O=C(COC(=O)Cc1ccc(Br)cc1)Nc1ccc(N2CCOCC2)cc1,4.16% (inactive),
CCOc1ccc2oc(C(=O)N(CC)CC(=O)Nc3ccc(NC(C)=O)cc3)c(C)c2c1,-40.2% [at 12.7 µM] (inactive),
COc1ccc(OC)c(NC(=O)Cn2c(=O)n(Cc3ccccc3)c(=O)c3ccccc32)c1,-22.9% (inactive),
CN1CCN(C(c2cc3cc4c(cc3[nH]c2=O)OCCO4)c2nnnn2C2CCCC2)CC1 (stereo not given),-7.18% [at 102 µM] (inactive),
O=C(CCC(=O)c1cccs1)NC1CCCCCC1,-16.9% [at 102 µM] (inactive),
COc1ccccc1NC(=O)CC(NCCN(C)C)C(=O)O (stereo not given),17.5% [at 102 µM] (inactive),
COc1ccccc1-n1ccnc(SCC(=O)NC2CCCCC2)c1=O,-32.6% [at 102 µM] (inactive),
CC(=O)c1c(C)[nH]c(C(=O)OCC(=O)Nc2c(C)cccc2C)c1C,-11.6% [at 12.7 µM] (inactive),
Cc1cc(C)c(-c2n[nH]c3c2C(c2ccccc2F)N(CCO)C3=O)c(O)c1 (stereo not given),19.7% (inactive),
CCn1c(COc2ccc(OC)cc2)nnc1SCC(=O)Nc1cc(OC)ccc1OC,7.11% [at 12.7 µM] (inactive),
CCCCOc1ccc(C(=O)Nc2cccc(-c3nc4ccccc4o3)c2C)cc1,-21% (inactive),
CCOC(=O)c1ccc(NC2Nc3cc(C)nn3S2)cc1 (stereo not given),,3.16 µM (active)
N/C(=N\OC(=O)/C=C/c1ccccc1)c1ccc(Br)cc1,23.4% [at 102 µM] (inactive),
COc1cc(C(C)=O)ccc1OC(C)C(=O)Nc1ccc(S(=O)(=O)N2CCCC2)cc1 (stereo not given),9.79% [at 12.7 µM] (inactive),
O=C(NNC(=S)NCc1ccco1)C(c1ccccc1)c1ccccc1,0.815% [at 102 µM] (inactive),
COc1ccc(CCNC(=S)N2CCN(S(=O)(=O)c3ccc(F)cc3)CC2)cc1,-16.1% [at 0.501 µM] (inactive),
